Compound activity as filed in PubChem.
Vaccinia mCherry – qHTS for Stage-Specific Inhibitors of Vaccinia Orthopoxvirus: mCherry Reporter Primary qHTS; Vaccinia virus mCherry reporter infection, fluorescence; 310,000 compounds, 0.63% hits; Potency, µM (doses to about 36.5 µM), without a hit: at the highest dose activity change, negative = inhibition, hits mostly inhibitors; calls by dose curve; tested in A549 cells; further: nearly all actives have a fitted effect of over 35% in size
MARV entry inh – qHTS for inhibitors of binding or entry into cells for Marburg Virus; Marburg virus pseudotyped entry inhibition, cell reporter; Potency, µM (doses to about 37.8 µM), inactives show top-dose activity change, negative = inhibition, hits mostly inhibitors; 300,000 compounds, 1.8% hits; calls by dose curve; tested in HEK293 cells
LASV entry inh – qHTS for Inhibitors of binding or entry into cells for Lassa Virus; Potency, µM (highest dose often 37.9 µM), for inactives: at the top dose activity change, negative = inhibition, usual class: inhibitors; Lassa virus pseudotype entry inhibition, cell reporter; 300,000 compounds, 1.2% hits; calls by dose curve; tested in HEK293 cells; further: nearly all actives have a fitted effect of over 50% in size
FMDV antiviral – High Throughput Screening for Foot and Mouth Disease Virus Antivirals | FMDV antiviral cell-based qHTS | Potency, µM (titrated, usually from 57.9 µM), inactives show top-dose activity change, negative = inhibition, usual class: inhibitors | 410,000 compounds, 1.2% hits | AID 1159524, 2015; calls by dose curve; tested in HEK293T cells; further: read-out not given here; nearly all actives have a fitted effect of over 45% in size
Sm TGR block – qHTS Assay for the Inhibitors of Schistosoma Mansoni Peroxiredoxins; Schistosoma mansoni thioredoxin glutathione reductase (TGR), Q962Y6; Potency, µM (top dose mostly 114 µM), inactives show top-dose activity change, negative = inhibition, usual class: inhibitors; purified TGR, DTNB reduction, TNB absorbance 405 nm; 360,000 compounds, 3% hits; AID 485364, 2010; active means well fitted inhibition curve with a large enough effect; inconclusive means small, poorly fitted or top-dose-only effect; inactive means no such curve, though single readings can be large or run the other way; further: nearly all actives have a fitted effect of over 60% in size
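First, TGR (20 nM dispensed) and NADPH were mixed with compound. Second, a 15 min room-temperature incubation followed. Third, further NADPH and then DTNB were added to start the reaction. Finally, TNB absorbance was monitored kinetically.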
Vaccinia Venus – qHTS for Stage-Specific Inhibitors of Vaccinia Orthopoxvirus: Venus Reporter Primary qHTS | 330,000 compounds, 0.46% hits | Potency, µM (doses to about 36.5 µM), for inactives: at the highest dose activity change, negative = inhibition, most hits filed as inhibitors | Vaccinia virus Venus reporter expression, fluorescence; calls by dose curve; tested in A549 cells; further: nearly all actives have a fitted effect of over 30% in size
The depositor's hits bear a star; i = inactive; ? = inconclusive; / = no result given; ! = repeats disagree; [ ] = another dose, or the depositor's remark. Rows were chosen to be rich in hits. Some 5.4% of all compounds tested hit in one or more screens of this group. On the % scale 0 is the no-effect control and ±100 the full control effect; potency means the concentration at half of the fitted maximal effect.

SMILES	Vaccinia mCherry	MARV entry inh	LASV entry inh	FMDV antiviral	Sm TGR block	Vaccinia Venus
O=C1C2C3C=CC(CNS(=O)(=O)c4ccccc4[N+](=O)[O-])(O3)C2C(=O)N1c1ccccc1 (configuration not stated)	-13%	-15%[46.1 µM]	8%	-13%	3.2µM*	2%
Cc1cccc(OCC(=O)N(Cc2ccc(C(C)(C)C)cc2)Cc2ccco2)c1	-5%	-3%[46.1 µM]	?	-25%	9%	-12%
CCc1nn(CC(=O)NCCc2ccc(Cl)cc2)c(=O)c2cc3c(OC)cccc3n12	-10%	4%[46.1 µM]	/	-20%	-3%	-18%
O=C(Nc1ccccc1)N1CC[C@@]2(CCCN(C(=O)c3cc(C(F)(F)F)cc(C(F)(F)F)c3)C2)C1	/	/	/	-12%	/	/
CCOc1ccc(OCC)c(NS(=O)(=O)c2c(C(=O)N3CCCCCC3)c(C)n(C)c2C)c1	-7%	/	-19%[46.1 µM]	58%	-7%	-6%
COc1ccc(C(CC(=O)Nc2ccc(C(C)=O)cc2)N2Cc3ccccc3C2=O)cc1 (configuration not stated)	-14%	/	?	0%	9%	-9%
Cc1cc(C)c(C(=O)OCC(=O)NC(=O)c2ccccc2)c(C)c1	-14%	18%	-2%	-5%	-3%	-24%
O=C(O)c1ccc(N/N=C/C(Br)=C/c2ccccc2)cc1	/	/	/	?	1.1µM*	/
Cc1ccsc1/C=N\NC(=O)c1n[nH]c2c1CCC2	?	2.8µM*	6.3µM*	0%	-9%	?
c1ccc(CN2CCN(C3CCCSc4ccccc43)CC2)cc1 (configuration not stated)	i	16µM*	?	?	/	-11%
COc1ccc(C(=O)N(Cc2sccc2C)C2CCS(=O)(=O)C2)cc1Cl (configuration not stated)	-16%	-16%[46.1 µM]	11%[46.1 µM]	-11%	12%	-7%
CCc1ccc(N2Cc3ccccc3C2)cc1	/	/	/	27%	18µM*	/
O=C(Nc1cccc(C(F)(F)F)c1)Nc1ccc(N2CCCC2)c(S(=O)(=O)Nc2ccccc2Cl)c1	11µM*	2.5µM*	4µM*	17%	-12%	11µM*
Cc1ccccc1C(=O)Nc1ccc2c(c1)CCCN2C(=O)c1cccs1	-18%	/	0.89µM*	-30%	2%	15%
CCCN1C(=O)CN(C2CCCCCC2)C(=O)C1c1ccc(OCC)c(OC)c1 (configuration not stated)	-17%	/	?	-9%	-24%	-8%
O=C(C1CCCN(S(=O)(=O)c2cccc3nsnc23)C1)N1CCc2ccccc21 (configuration not stated)	-23%	-17%	-2%	25µM*	-2%	-30%
CC1S/C(=N/N=C/c2ccco2)N(Cc2ccc(F)cc2)C1=O (configuration not stated)	/	/	/	2%	32µM*	/
Cc1nnc(SCC(=O)NC2CCCCC2)n1-c1ccccc1	i	/	/	-9%	/	-6%
CCc1ccc(NC(=O)c2ccc(F)c(S(=O)(=O)N(C)C3CCCCC3)c2)cc1	?	/	?	?	0%	?
COc1ccc(-c2cn3c(n2)sc2cc(C(=O)NC4CCCc5ccccc54)ccc23)cc1 (configuration not stated)	3%	/	7%[46.1 µM]	42%	8%	0%
Cc1c(Cl)cccc1NC(=O)Nc1ccn(C)n1	-1%	?	?	14%	-12%	-18%
COc1cccc(C2(CC(=O)N3CCN(c4ccccn4)CC3)CC(=O)N(C3CCCC3)C2=O)c1 (configuration not stated)	-1%	/	/	-1%	/	-17%
CC(C)(C)c1ccc(Cn2c(=O)cnc3ccccc32)cc1	?	?	10µM*	13µM*	2%	-25%
